Most compounds without a hit are left out; they make up all but 2.3% or so of the library.
GLD-1 TGE inh: GLD-1-TGE RNA interaction inhibition (C. elegans); Q17339; purified GLD-1 + fluorescein TGE RNA, fluorescence polarization; inhibition, % at 5.96 µM; 320,000 compounds, 0.44% hits; AID 2280;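 active = percent inhibition above a per-plate cutoff, the plate mean of test compounds plus 3 SD, cut at about 30% in these data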
Mcl-1 Bim block: inhibitors of Bim-Mcl-1 interaction, human; Bead-based flow cytometry, Bim peptide-Mcl-1 binding; inhibition, % at 10 µM; 190,000 compounds, 0.1% hits; in the data active = inhibition above about 40%
BCLXL inh: blocks human Bcl-xL binding to Bim BH3 peptide; Q07817; GST-Bcl-xL / FITC-Bim BH3 peptide fluorescence polarization; inhibition, % at 10.9 µM; 320,000 compounds, 0.7% hits; AID 2129;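 active = inhibition above the mean of all tested compounds plus 3 SD, cutoff set per campaign, cut at about 30% in these data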;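 note: inhibitors lower millipolarization by displacing the labeled peptide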
Target sequence (Q07817 whole entry, looked up): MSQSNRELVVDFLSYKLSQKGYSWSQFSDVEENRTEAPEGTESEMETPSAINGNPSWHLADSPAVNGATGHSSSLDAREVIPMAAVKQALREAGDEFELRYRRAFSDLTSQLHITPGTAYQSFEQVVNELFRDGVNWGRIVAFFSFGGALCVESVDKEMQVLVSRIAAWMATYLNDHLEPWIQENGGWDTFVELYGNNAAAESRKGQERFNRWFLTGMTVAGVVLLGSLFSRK
MCL1-BIM inh: MCL1-BIM-BH3 interaction inhibition (human); Q07820; GST-MCL1 / FITC-Bim-BH3 fluorescence polarization; inhibition, % at 10.9 µM; 320,000 compounds, 0.68% hits; AID 2057;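 active = inhibition above the mean inhibition of all tested compounds plus 3 SD, set per campaign, cut at about 40% in these data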;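 note: higher means more loss of mP so more displacement of Bim peptide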
Mcl1 Noxa PPI: Mcl-1/Noxa interaction inhibition; AID 1022; Q07820; inhibition, % at 21.7 µM; 220,000 compounds, 1.5% hits; TR-FRET Mcl-1/Noxa peptide binding, 2 h;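 active = compounds that cut the protein-peptide binding signal by more than 50% relative to plate controls in a single-dose test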;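 note: His-tagged Mcl-1 with rhodamine Noxa BH3 peptide and terbium anti-His antibody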
Mcl1 Bid PPI: disrupts binding of human Mcl-1 to Bid peptide; TR-FRET Mcl-1/Bid-Dy647 peptide binding, 1536-well; 220,000 compounds, 0.97% hits; inhibition, % at 21.7 µM;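 active = compounds that cut the binding signal by more than half at the single screening dose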;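 note: His-tagged Mcl-1 with europium anti-His antibody binding Bid BH3 peptide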
Of the large screens only hits and unclear results are named; the others gave an inactive call.

CCOc1ccccc1N1CC(C(=O)Nc2cccc(S(=O)(=O)N3CCCCC3)c2)CC1=O (stereo not drawn)	none
Cc1ccc(-c2cc(C(=O)Nc3ccc(S(=O)(=O)Nc4ncccn4)cc3)[nH]n2)c(O)c1C	Mcl1 Noxa PPI 56.5 (no result: Mcl-1 Bim block)
Nc1ccc(Nc2ccccc2)c(Cl)c1	none
COc1ccccc1N1CCN(S(=O)(=O)CCNC(=O)C2CC2)CC1	none (no result: Mcl-1 Bim block, Mcl1 Noxa PPI, Mcl1 Bid PPI)
c1ccc(C(c2nnnn2C2CCCCC2)N2CCc3ccccc3C2)nc1 (stereo not drawn)	BCLXL inh 30
COc1ccc(/C=N/Nc2nonc2N)cc1	Mcl1 Noxa PPI 61.3
CC1CCCCC1NC(=O)CSc1nnc(COc2ccc(Cl)cc2)o1 (stereo not drawn)	none (no result: Mcl-1 Bim block, Mcl1 Noxa PPI, Mcl1 Bid PPI)
C/C(=N\NC(=O)c1cccc([N+](=O)[O-])c1)c1ccco1	none (no result: Mcl-1 Bim block)
COc1cccc(-c2nc(N3CCN(C)CC3)c3ccccc3n2)c1O	Mcl1 Noxa PPI 68.1 (no result: Mcl-1 Bim block)
CC(C)Cn1c(N)c(C(=O)COC(=O)c2cc(-c3ccco3)nc3ccccc23)c(=O)n(C)c1=O	Mcl1 Noxa PPI 97.0
Cc1cc(C)c(S(=O)(=O)/N=C2/C=C(Sc3ncn[nH]3)C(=O)c3ccccc32)cc1C	Mcl1 Noxa PPI 100, Mcl1 Bid PPI 72
CCN(CC)c1ccc(NC(=O)CN2CCN(CC(=O)Nc3ccccc3F)CC2)cc1	Mcl1 Noxa PPI 55
Cn1cc(C=O)c2cc(F)ccc21	none
CCCCc1nc2ccccc2c(NC(=O)CN(CC)CC)c1CCC	Mcl1 Bid PPI 51
CCOC(=O)c1sc(N)nc1-c1ccccc1	none
COc1cccc(C(=O)Nc2c3c(nn2-c2ccc(Cl)cc2)CS(=O)(=O)C3)c1OC	none (no result: Mcl-1 Bim block, Mcl1 Noxa PPI, Mcl1 Bid PPI)
Cc1ccc(S(=O)(=O)NN2C(=O)/C(=C/c3ccccn3)SC2=S)cc1	none
O=C(N/N=C/c1ccc(F)cc1)c1c(O)c2ccccc2[nH]c1=O	none
Fc1ccc(Br)cc1C1C=C(c2ccc(Br)cc2)Nc2ncnn21 (stereo not drawn)	none
CC(C)(O)C1Cc2cc(/C=C/C(=O)O)c(O)cc2O1 (stereo not drawn)	Mcl1 Noxa PPI 61 (no result: GLD-1 TGE inh, BCLXL inh, MCL1-BIM inh)
N#Cc1ccsc1NC(=O)COc1ccc(-c2nnco2)cc1	Mcl1 Noxa PPI 64.6
Nc1nonc1N/N=C/c1c(O)ccc2ccccc12	Mcl1 Noxa PPI 51.5
Cc1cc(OCC(=O)OCC(=O)NCCN2C(=O)CSC2=O)ccc1Cl	none (no result: Mcl-1 Bim block, Mcl1 Noxa PPI, Mcl1 Bid PPI)
O=C(CNC(=O)c1cccc(F)c1)OCCOc1cccc(Cl)c1	none (no result: Mcl-1 Bim block, Mcl1 Noxa PPI, Mcl1 Bid PPI)
O=C(NC(=S)NCc1cccnc1)c1ccc([N+](=O)[O-])cc1	Mcl1 Bid PPI 71
COC(=O)Nc1ccc(NC(C)=O)cc1	none
COc1ccccc1CNC(=O)CSc1ccsc1[N+](=O)[O-]	none
O=C(Nc1ccc(N2CCCC2)cc1)c1cccc(F)c1	Mcl1 Noxa PPI 67
CC(=O)Nc1ccc(NC2CCCCC2NS(=O)(=O)c2ccc(Cl)cc2)cc1 (stereo not drawn)	none (no result: Mcl-1 Bim block, Mcl1 Noxa PPI, Mcl1 Bid PPI)
Cn1c(N)c(C(=O)NCc2ccccc2)sc1=S	BCLXL inh 34
COc1cc(Cl)c(C)cc1NC(=O)CC1SC(N2CCOCC2)=NC1=O (stereo not drawn)	none (no result: Mcl-1 Bim block, Mcl1 Noxa PPI, Mcl1 Bid PPI)
N#CCSc1ccccc1NC(=O)COc1ccc(-c2nnco2)cc1	none (no result: Mcl-1 Bim block, Mcl1 Noxa PPI, Mcl1 Bid PPI)
CC(=O)Nc1nnc(SCc2cccc(F)c2)s1	BCLXL inh 47
O=C(N/N=C/c1ccncc1)c1ccc(-n2cccc2)cc1	Mcl1 Noxa PPI 59
CCCc1nc2ccccc2c(C(=O)O)c1CC	none
CC(=O)c1cccn1S(=O)(=O)c1ccccc1	none (no result: Mcl-1 Bim block, Mcl1 Noxa PPI, Mcl1 Bid PPI)
O=[N+]([O-])c1ccc(Sc2cccc[n+]2[O-])c2nonc12	Mcl1 Noxa PPI 61.7 (no result: GLD-1 TGE inh, Mcl-1 Bim block, BCLXL inh, MCL1-BIM inh)
Cc1ccc2nc(-c3ccc(NC(=O)CSCC(=O)O)cc3)sc2c1	none (no result: Mcl-1 Bim block)
Cc1nn(-c2cc(C(F)(F)F)ccc2Cl)c2nc(C(Cl)(Cl)Cl)[nH]c(=O)c12	none (no result: Mcl-1 Bim block)
CCN(CC)c1ccc(NC(=O)OC)cc1	Mcl1 Noxa PPI 68.5
Nc1nc(SCC(=O)Nc2cc(Cl)ccc2Cl)n[nH]1	none (no result: Mcl-1 Bim block, BCLXL inh, MCL1-BIM inh, Mcl1 Noxa PPI, Mcl1 Bid PPI)
O=C(CCS(=O)(=O)c1ccc(Br)s1)NC1CCCCCC1	Mcl1 Bid PPI 78
Cc1sccc1/C=N/NC(=O)c1cccc2ccccc12	Mcl1 Noxa PPI 92

Bioassay records (PubChem BioAssay)
